In PubChem BioAssay (NCI):
Compounds without any hit were thinned out: in the full panel of roughly 83,000, 20% have a hit.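 How to read the values: 0–100, growth inhibition (40 = 60% inhibited); 0, no net growth; -100 to 0, cell death (-40 = 40% of starting cells died; -100 = all dead).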 Unmarked numbers belong to inactive results. Active and inactive are the calls of the source. Rule for the calls: active = growth percent below 10; inactive = the rest.

Experiments:
Assay in all cases: NCI-60 one-dose screen, 48 h (100 = growth as untreated, 0 = no growth, -100 = all killed)
Settings in all cases: 10 µM unless noted
NCI-H23 lung = system: NCI-H23 lung
NCI-H226 lung = system: NCI-H226 lung
NCI-H322M lung = system: NCI-H322M lung
HOP-62 NSCLC = system: HOP-62 NSCLC
NCI-H460 lung = system: NCI-H460 lung
HOP-92 NSCLC = system: HOP-92 NSCLC
NCI-H522 lung = system: NCI-H522 lung
A549/ATCC NSCLC = system: A549/ATCC NSCLC
786-0 renal = system: 786-0 renal
COLO 205 colon = system: COLO 205 colon
DU-145 prostate = system: DU-145 prostate
K-562 leukemia = system: K-562 leukemia
MALME-3M melanoma = system: MALME-3M melanoma
MDA-MB-231 breast = system: MDA-MB-231 breast
RXF 393 renal = system: RXF 393 renal
SF-268 CNS = system: SF-268 CNS
SF-295 CNS = system: SF-295 CNS
SF-539 CNS = system: SF-539 CNS
UACC-257 melanoma = system: UACC-257 melanoma
M14 melanoma = system: M14 melanoma

| Compound | growth (NCI-H23 lung) | growth (NCI-H226 lung) | growth (NCI-H322M lung) | growth (HOP-62 NSCLC) | growth (NCI-H460 lung) | growth (HOP-92 NSCLC) | growth (NCI-H522 lung) | growth (A549/ATCC NSCLC) | growth (786-0 renal) | growth (COLO 205 colon) | growth (DU-145 prostate) | growth (K-562 leukemia) | growth (MALME-3M melanoma) | growth (MDA-MB-231 breast) | growth (RXF 393 renal) | growth (SF-268 CNS) | growth (SF-295 CNS) | growth (SF-539 CNS) | growth (UACC-257 melanoma) | growth (M14 melanoma) |
| --- | --- | --- | --- | --- | --- | --- | --- | --- | --- | --- | --- | --- | --- | --- | --- | --- | --- | --- | --- | --- |
| O=C1/C(=C/c2cccc3c2OCO3)Cc2c(F)cc(Br)cc21 | 97.2% | 106% | 113% | 109% | 117% | 123% | 104% | 111% | 107% | 128% | 115% | 109% | 103% | 115% | 104% | 109% | 96% | 99.7% | 114% | 98.9% |
| CCCCN1C(=O)/C(=C\C(=O)c2cc3ccccc3oc2=O)c2ccccc21 | 79% | 88.5% | 99.4% | 92.3% | 86.4% | 63.7% | -19.9% (active) | 106% | 75% | -20.5% (active) | 85.8% | -36.9% (active) | 69% | 48.2% | 60.1% | 87.5% | 101% | 80.2% | 105% | 53.5% |
| Oc1ccc(Cl)c(Nc2nc(SCCN3CCOCC3)nc3c2cnn3CC(Cl)c2ccc(Br)cc2)c1 (stereo not given) | 31.8% | 38.5% | 92.8% | 32.7% | 10.1% | -6.99% (active) | 22.2% | 12% | 43.3% | 106% | 35% | -22.9% (active) | 12.2% | -3.97% (active) | -14.2% (active) | 40.8% | 13% | 29.2% | 28.2% | 25% |
| COc1ccc(-c2cc(-c3cc(C(C)C)c(O)cc3C)nn2-c2ccc(S(N)(=O)=O)cc2)cc1 | 41.5% | 78.6% | 72.3% | 51.5% | 33.8% | 45.4% | 6.99% (active) | 40.4% | 25.5% | 122% | 16.2% | 13.6% | 60.1% | 27.9% | 26.7% | 47.2% | 19.8% | -28% (active) | 60.5% | 42.8% |
| O=C(N/N=C/c1occc1Br)c1[nH]c2ccc(Br)cc2c1-c1ccccc1 | -100% (active) | -82.5% (active) | -81.2% (active) | -69.1% (active) | -86.2% (active) | -74.1% (active) | -86.9% (active) | -41.7% (active) | -76.6% (active) | -73.5% (active) | -78.4% (active) | 6.6% (active) | -94.9% (active) | -83.1% (active) | -88.2% (active) | -65.9% (active) | -91.2% (active) | -100% (active) | -68.2% (active) | -84.5% (active) |
| Fc1ccc(Nc2nnc(-c3c[nH]c4ccccc34)o2)cc1 | 85.7% | 70.2% | 94.5% | 71% | 91.9% | 58.2% | 48.7% | 77.5% | 94.7% | 127% | 98% | 66.9% | 80.8% | 60.8% | 93.9% | 73.1% | 84.1% | 71.2% | 92.7% | 102% |
| CCCCNc1ccc2c3c(cccc13)C(=O)N(NCC(O)COc1ccc3c(C)cc(=O)oc3c1)C2=O (stereo not given) | 87.4% | 87.5% | 91% | 97% | 92.6% | 78.2% | 83.2% | 87% | 101% | 92.2% | 89.2% | 75.8% | 110% | 81.4% | 91.6% | 79.6% | 95.5% | 91.8% | 106% | 90.6% |
| C=CCn1c(O)c(N=Nc2nc(-c3cc4ccccc4oc3=O)cs2)c2ccccc21 | 35.4% | 74.2% | 101% | 80.8% | 18.3% | 85% | 58.3% | 24.7% | 47.3% | 18.1% | 74.1% | 107% | 104% | -24.9% (active) | -4.94% (active) | 42.1% | 54.6% | 83.7% | 101% | 70.9% |
| O=C(CSc1nnc(-c2ccc(-c3nc4ccc(Cl)cc4[nH]3)cc2)o1)Nc1ccc(Cl)cc1 | -11.9% (active) | -38.2% (active) | 32.9% | -13.6% (active) | -75.8% (active) | 14.7% | -1.21% (active) | -36.2% (active) | -39.5% (active) | 45.3% | 6.16% (active) | 11.2% | -23.8% (active) | -51.5% (active) | -49% (active) | 8.68% (active) | 27.6% | -95.3% (active) | 3.38% (active) | 1.01% (active) |
| Cc1ccc(-c2cc(C(=O)N=Nc3c(O)[nH]c4ccc(F)cc34)c3ccccc3n2)cc1 | 15.1% | 59% | 44.4% | 6.08% (active) | 1.25% (active) | 104% | 25.5% | 11.2% | 44% | 73.9% | 51.1% | 60.8% | 48.4% | 11% | 109% | 65.3% | 98.7% | -39.7% (active) | 69% | 79.6% |
| Nc1nn2c(-c3cc4ccccc4oc3=O)ccnc2c1N=Nc1ccccc1 | 12.5% | 35.1% | 65.4% | 22.3% | 44.4% | 30.2% | 25.3% | 100% | 41.4% | 114% | 90.6% | 67.2% | 81.9% | -34.8% (active) | 2.06% (active) | 61.8% | 72.3% | -62.4% (active) | 109% | 92.1% |
| Cn1cc(-c2cc(N)n3nc(-c4c[nH]c5ccccc45)cc3n2)c2cc(F)ccc21 | 44.7% | 91.4% | 65.1% | -22.1% (active) | -23.9% (active) | 31.3% | -61.8% (active) | 13.7% | -2.12% (active) | -47.4% (active) | 46.2% | 3.57% (active) | 76.8% | -52.2% (active) | 148% | 65.3% | -50.8% (active) | -61.9% (active) | 45.7% | -0.365% (active) |
| CCOc1ccccc1[C@H]1C(C(=O)c2ccc(Cl)cc2)C2(N[C@@H]1c1ccccc1)C(=O)Nc1ccccc12 (stereo not given in full) | 4.22% (active) | -18.4% (active) | 36.1% | 32.9% | -36.3% (active) | -22.4% (active) | -3.52% (active) | 57.4% | -16.4% (active) | -81.5% (active) | 31% | 0.16% (active) | -15.9% (active) | 2.23% (active) | -66.5% (active) | 43.9% | 9.84% (active) | 28% | 55.3% | 15.2% |
| O=C(Nc1ccc(-c2ccc3c(c2)NC(=O)/C3=C\c2ccc[nH]2)cc1)Nc1ccc(Cl)c(C(F)(F)F)c1 | 15.4% | 65.8% | 50.6% | 44.1% | 4.07% (active) | 46.9% | -15.1% (active) | 18% | 48.8% | 15.4% | 44.1% | 15.2% | 64.4% | 72.2% | 42.3% | 46.3% | 38.4% | 44.2% | 24.5% | 54.8% |
| O=C(c1ccc(O)cc1)C1[C@H](c2ccc(Cl)cc2)[C@@H](c2ccccc2)NC12C(=O)Nc1ccccc12 (stereo not given in full) | -41.7% (active) | -13.8% (active) | 9.03% (active) | -20.1% (active) | -20.5% (active) | -27.8% (active) | -8.98% (active) | 14.4% | -43.2% (active) | -82.9% (active) | 20.5% | -8.58% (active) | -40.2% (active) | -80.2% (active) | -74% (active) | 22.4% | -48.6% (active) | -50.6% (active) | 77.7% | -27% (active) |
